The results in this text go back to PubChem BioAssay AID1745853 (National Center for Advancing Translational Sciences (NCATS), 2022).

Assay in all cases: Primary Screen for Target Class Profiling of Small Molecule Inhibitors of Methyltransferases
The target of experiment [1] is Catechol O-methyltransferase (Homo sapiens) (UniProt P21964). As to conditions: purified enzyme, MTase-Glo SAH luminescence; activity change, negative = inhibition: at 40 µM, stronger effect = lower value; outcome: 40 uM. In outline: (§1)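 Each enzyme was reacted with SAM and its substrate, with compounds tested once at 40 uM; SAH formed was read by MTase-Glo luminescence.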
In experiment [2] the target is Glycine N-methyltransferase (Homo sapiens) (UniProt Q14749). The conditions noted are these: purified enzyme, MTase-Glo SAH luminescence; measured here: GNMT inhibition; at 40 µM; stronger effect = lower value. In outline: as §1
For experiment [3], the target named is Guanidinoacetate N-methyltransferase (Homo sapiens) (UniProt Q14353). The conditions noted are these: purified enzyme, MTase-Glo SAH luminescence; measured here: GAMT inhibition; at 40 µM; stronger effect = lower value. The procedure, abridged:
as §1

In experiment [4] the target is Histamine N-methyltransferase (Homo sapiens) (UniProt P50135). As to conditions: purified enzyme, MTase-Glo SAH luminescence; measured here: HNMT inhibition; at 40 µM; stronger effect = lower value. In outline: as §1
The target in experiment [5] is Nicotinamide N-methyltransferase (Homo sapiens) (UniProt P40261). As to conditions: purified enzyme, MTase-Glo SAH luminescence; measured here: NNMT inhibition; at 40 µM; stronger effect = lower value. In outline: as §1
The target in experiment [6] is Phenylethanolamine N-methyltransferase (Homo sapiens) (UniProt P11086). As to conditions: purified enzyme, MTase-Glo SAH luminescence; measured here: PNMT inhibition; at 40 µM; stronger effect = lower value. The procedure, abridged:
as §1

Out of some 25,000 compounds screened, about 970 (3.9%) were called active. About 8% were inconclusive and are not listed. How the calls were made is not given here. For the sample, actives were picked, then their nearest neighbours and some compounds at random.
On the % scale 0 is the no-effect control and ±100 the full control effect.

Chain of Glycine N-methyltransferase (Homo sapiens) (Q14749 whole entry, looked up): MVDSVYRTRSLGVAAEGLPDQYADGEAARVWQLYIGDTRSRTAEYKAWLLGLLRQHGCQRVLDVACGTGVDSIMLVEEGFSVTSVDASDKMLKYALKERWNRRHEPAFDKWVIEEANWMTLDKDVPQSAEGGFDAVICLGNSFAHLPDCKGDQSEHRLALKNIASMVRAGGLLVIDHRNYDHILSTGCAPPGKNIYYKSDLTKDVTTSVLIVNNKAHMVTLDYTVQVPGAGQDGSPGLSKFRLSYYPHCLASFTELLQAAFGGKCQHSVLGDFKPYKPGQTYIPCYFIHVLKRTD
Chain of Nicotinamide N-methyltransferase (Homo sapiens) (P40261 whole entry, looked up): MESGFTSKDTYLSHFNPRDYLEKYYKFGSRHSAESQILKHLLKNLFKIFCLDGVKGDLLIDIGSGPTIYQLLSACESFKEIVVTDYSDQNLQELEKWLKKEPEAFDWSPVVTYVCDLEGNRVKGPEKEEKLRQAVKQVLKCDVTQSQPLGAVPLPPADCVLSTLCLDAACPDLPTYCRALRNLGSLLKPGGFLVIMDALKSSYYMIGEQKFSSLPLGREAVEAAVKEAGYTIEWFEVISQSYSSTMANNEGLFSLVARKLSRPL
Chain of Catechol O-methyltransferase (Homo sapiens) (P21964 whole entry, looked up): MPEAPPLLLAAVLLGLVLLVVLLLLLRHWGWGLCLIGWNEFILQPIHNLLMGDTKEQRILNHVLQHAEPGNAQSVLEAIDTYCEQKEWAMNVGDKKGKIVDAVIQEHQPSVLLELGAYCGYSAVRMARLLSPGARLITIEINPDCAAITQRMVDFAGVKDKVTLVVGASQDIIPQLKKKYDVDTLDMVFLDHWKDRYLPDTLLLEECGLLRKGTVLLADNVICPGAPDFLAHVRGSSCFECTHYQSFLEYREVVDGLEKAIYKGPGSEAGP
Chain of Histamine N-methyltransferase (Homo sapiens) (P50135 whole entry, looked up): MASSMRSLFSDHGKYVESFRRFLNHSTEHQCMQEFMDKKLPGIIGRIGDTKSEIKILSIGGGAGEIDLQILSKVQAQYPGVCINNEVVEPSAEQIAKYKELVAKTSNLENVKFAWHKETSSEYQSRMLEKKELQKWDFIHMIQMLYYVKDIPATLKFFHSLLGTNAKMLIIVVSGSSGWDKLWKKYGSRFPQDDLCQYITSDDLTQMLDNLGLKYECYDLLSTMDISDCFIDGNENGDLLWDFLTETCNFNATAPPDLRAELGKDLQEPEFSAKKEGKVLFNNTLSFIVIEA
Chain of Phenylethanolamine N-methyltransferase (Homo sapiens) (P11086 whole entry, looked up): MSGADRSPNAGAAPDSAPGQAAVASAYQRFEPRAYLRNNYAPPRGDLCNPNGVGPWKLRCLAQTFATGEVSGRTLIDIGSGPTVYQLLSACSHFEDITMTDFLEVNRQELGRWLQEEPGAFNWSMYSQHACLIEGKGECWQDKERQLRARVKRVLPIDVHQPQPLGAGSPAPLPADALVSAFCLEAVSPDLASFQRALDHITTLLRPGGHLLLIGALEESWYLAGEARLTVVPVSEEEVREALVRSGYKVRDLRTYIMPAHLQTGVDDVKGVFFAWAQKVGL

As to `COCCOc1cc(=O)n2c(c1C(=O)NCc1ccccc1)CCOCC2`, the activity change, negative = inhibition in experiment [1] is -1.21% (inactive); in experiment [2], 1.04%; in experiment [3], -0.934%; in experiment [4] it was 1.39%; in experiment [5] it was -1.22%; in experiment [6], 1.39%.

In the case of `CCOc1ccc(N2C(=O)c3cc(-c4ccc(OC)cc4)nn3CC2(C)C(=O)NCc2ccccc2OC)cc1` (stereo not drawn), the activity change, negative = inhibition in experiment [1] is 4.86% (inactive); in experiment [2], 7.45%; in experiment [3], 4.82%; in experiment [4], 9.26%; in experiment [5] it was 5.96%; in experiment [6], 0.163%.

As for `CCNC(=O)N1CC[C@H]2CC(=O)N(Cc3cccnc3)CC[C@H]2C1`, the activity change, negative = inhibition is -8.99% (inactive) in experiment [1]; -6.64% in experiment [2]; -7.68% in experiment [3]; -5.27% in experiment [4]; -14.8% in experiment [5]; -11.5% in experiment [6].

As to `Cc1cnc(C2CCC2)n1C1CCN(C(=O)CCC2CCCC2)CC1`, the activity change, negative = inhibition was -0.614% (active) in experiment [1]; -2.95% in experiment [2]; 3.19% in experiment [3]; -52.2% in experiment [4]; -10.2% in experiment [5]; 12.5% in experiment [6].

On to `Cc1cc(Nc2cc(N3CCN(C)CC3)nc(Sc3ccc(NC(=O)C4CC4)cc3)n2)n[nH]1`, for which the activity change, negative = inhibition in experiment [1] is -3.15% (active); in experiment [2], -71.8%; in experiment [3] it was 5.06%; in experiment [4] it was -13.3%; in experiment [5], -11.1%; in experiment [6], -0.531%.

As to `CCc1ccc(S(=O)(=O)c2nnn3c2nc(N2CCCCC2)c2ccccc23)cc1`, the activity change, negative = inhibition in experiment [1] was 3.62% (inactive); in experiment [2], 0.777%; in experiment [3] it was 0%; in experiment [4], 6.93%; in experiment [5], -3.24%; in experiment [6] it was -1.25%.

On to `COC(=O)[C@]12C(=O)C(C)=C(O)[C@@]1(C)C(C)=CC1[C@@]34CC[C@@H](OC(C)=O)C(C)(C)C3[C@H](C[C@]12C)OC4=O` (stereo partly drawn), for which the activity change, negative = inhibition in experiment [1] is 5.51% (inactive); in experiment [2], 0%; in experiment [3], 3.85%; in experiment [4] it was 9.8%; in experiment [5] it was -6.73%; in experiment [6], 3.04%.

Regarding `O=C(O)CC1CCC(c2ccc(-c3ccc(Nc4ccc(C(F)(F)F)nc4)cn3)cc2)CC1` (stereo not drawn), the activity change, negative = inhibition is 17.9% (active) in experiment [1]; -52.1% in experiment [2]; -12.8% in experiment [3]; 1.31% in experiment [4]; -35.3% in experiment [5]; -4.28% in experiment [6].

Take `CCCNC(=O)Cn1ccc2cc(S(=O)(=O)N3CCCCC3)ccc21`: the activity change, negative = inhibition in experiment [1] is 4.84% (inactive); in experiment [2] it was 9.68%; in experiment [3], 1.89%; in experiment [4] it was 7.8%; in experiment [5], 9.14%; in experiment [6] it was 4.01%.

Consider `Cc1ccc(N2C(=O)c3cc(-c4ccco4)nn3CC2(C)C(=O)NC2CCCCC2)cc1Cl` (stereo not drawn), for which the activity change, negative = inhibition in experiment [1] was -4.47% (inactive); in experiment [2], -10.8%; in experiment [3], 2.7%; in experiment [4] it was -6.61%; in experiment [5], -7.94%; in experiment [6] it was -7.34%.

Turning to `O=S(=O)(c1ccc2[nH]c3c(c2c1)CCCC3)N1CCN(Cc2ccccc2)CC1`, the activity change, negative = inhibition in experiment [1] is 4.94% (inactive); in experiment [2], 5.6%; in experiment [3] it was 0%; in experiment [4], 5.93%; in experiment [5], 5.54%; in experiment [6], 4.34%.

With `C=C(C)Cn1c(=O)[nH]c2ccccc21`, the activity change, negative = inhibition is 7.05% (inactive) in experiment [1]; -1.89% in experiment [2]; 0% in experiment [3]; 7.74% in experiment [4]; 13.6% in experiment [5]; 4.12% in experiment [6].

As for `CCCN1C(=O)c2c(C(=O)NCCc3ccco3)ncn2CC1(C)C(=O)NCc1ccc(C)cc1` (stereo not drawn), the activity change, negative = inhibition in experiment [1] is 7.22% (inactive); in experiment [2], 0.693%; in experiment [3], 0.268%; in experiment [4], 5.09%; in experiment [5] it was 4.66%; in experiment [6], 9%.

As for `CN1CCCC1Cc1c[nH]c2ccc(CCS(=O)(=O)c3ccccc3)cc12` (stereo not drawn), the call in experiment [1] was active. The activity change, negative = inhibition in experiment [2] is -2.16%; in experiment [4] it was -89.9%.

`Cc1c(NC(=O)c2cc(C(N)=O)nc3cc(F)ccc23)c(C(F)(F)F)nn1Cc1ccc(C#N)cc1`: the activity change, negative = inhibition in experiment [1] was -4.71% (inactive); in experiment [2] it was -5.91%; in experiment [3], -2.28%; in experiment [4], 3.43%; in experiment [5], -13.8%; in experiment [6], 1.39%.

Consider `Cc1ccc(NC(=O)Cn2nc3n(C(C)C)c(=O)c4ccc(C(=O)NC(C)C)cc4n3c2=O)c(Cl)c1`, for which the activity change, negative = inhibition in experiment [1] was 7.09% (inactive); in experiment [2] it was 7.08%; in experiment [3], 2.19%; in experiment [4] it was 7.8%; in experiment [5], 1.15%; in experiment [6], 7.43%.

Take `COc1ccc(-c2ncc3c(n2)OCCN(Cc2ccccc2)C3=O)cn1`: the activity change, negative = inhibition in experiment [1] was -3.7% (inactive); in experiment [2] it was -12%; in experiment [3] it was -5.92%; in experiment [4] it was -5.55%; in experiment [5] it was -19.1%; in experiment [6], -28.2%.

As for `CCn1cc(S(=O)(=O)N2CCC(C3CCN(C(=O)NC)CC3)C2)cn1` (stereo not drawn), the activity change, negative = inhibition was -3.73% (inactive) in experiment [1]; -4.19% in experiment [2]; -5.14% in experiment [3]; -1.51% in experiment [4]; -10.1% in experiment [5]; 9.89% in experiment [6].

Regarding `Cc1ccc(NC(=O)Cn2nc3n(C(C)C)c(=O)c4ccc(C(=O)NC5CCCCC5)cc4n3c2=O)cc1`, the activity change, negative = inhibition is 2.74% (inactive) in experiment [1]; 4.18% in experiment [2]; 4.48% in experiment [3]; 8.87% in experiment [4]; 1.86% in experiment [5]; 2.8% in experiment [6].

As for `Cc1cc(C(=O)N2CCCCCC2CN2CCC(C)CC2)nn1C` (stereo not drawn), the activity change, negative = inhibition in experiment [1] is -10.6% (inactive); in experiment [2], 0.743%; in experiment [3], 0.856%; in experiment [4], 0.525%; in experiment [5], -2.25%; in experiment [6], -1.05%.

Regarding `COc1cccc(-c2ccc(C(=O)NCCN[S+](=O)([O-])c3cccs3)cc2)c1`, the activity change, negative = inhibition in experiment [1] was 1.95% (inactive); in experiment [2], -8.51%; in experiment [3] it was -1.67%; in experiment [4], -4.59%; in experiment [5] it was -5.98%; in experiment [6], -13%.

Turning to `Cc1cc2c(cc1S(=O)(=O)NCc1ccc3c(c1)OCO3)n(C)c(=O)n2C`, the activity change, negative = inhibition in experiment [1] was 13.6% (inactive); in experiment [2], 12.8%; in experiment [3] it was 1.49%; in experiment [4] it was 9.41%; in experiment [5] it was 2.71%; in experiment [6], 6.83%.

In the case of `O=C(NCc1ccc(Cl)cc1)c1cc(-c2ccc[nH]2)n[nH]1`, the activity change, negative = inhibition in experiment [1] is -7.05% (inactive); in experiment [2], -26.5%; in experiment [3] it was -7.92%; in experiment [4], -7.72%; in experiment [5] it was -8.3%; in experiment [6], 2.91%.

With `Oc1cc2c(cc1O)CN(C(=S)NCCc1ccc(Cl)cc1)CCC2`, the activity change, negative = inhibition was 143% (active) in experiment [1]; -83% in experiment [2]; 4.04% in experiment [3]; -4.18% in experiment [4]; -9.24% in experiment [5]; 0.975% in experiment [6].

`CN(Cc1cc(C2CC2)n[nH]1)C(=O)C(c1ccc(F)cc1)N(C)C` (stereo not drawn): the activity change, negative = inhibition in experiment [1] is 3.85% (inactive); in experiment [2] it was 1.91%; in experiment [3] it was -0.305%; in experiment [4] it was 1.69%; in experiment [5] it was 0.211%; in experiment [6], 2.27%.

As for `C=C1C(=O)O[C@@H]2C[C@@]3(C)CCCC(=C)[C@]3(O)C[C@H]12`, the activity change, negative = inhibition in experiment [1] is 6.75% (inactive); in experiment [2], 1.89%; in experiment [3], 5.34%; in experiment [4] it was 6.01%; in experiment [5] it was -3.59%; in experiment [6], 7.18%.
